# Cruzain inh Det = blocks cruzain activity in presence of Triton detergent | P25779 | purified cruzain, Z-FR-AMC fluorescence, 0.01% Triton | Potency, µM, inactives show max response, negative = inhibition, actives largely listed as inhibitors | hit rate 0.43% among 200,000 | AID 1478;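 also: plate controls were neutral wells for no effect and buffer without enzyme for full effect; nearly all actives have a fitted effect of over 40% in size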
# Target sequence (P25779 123-467 limits assumed): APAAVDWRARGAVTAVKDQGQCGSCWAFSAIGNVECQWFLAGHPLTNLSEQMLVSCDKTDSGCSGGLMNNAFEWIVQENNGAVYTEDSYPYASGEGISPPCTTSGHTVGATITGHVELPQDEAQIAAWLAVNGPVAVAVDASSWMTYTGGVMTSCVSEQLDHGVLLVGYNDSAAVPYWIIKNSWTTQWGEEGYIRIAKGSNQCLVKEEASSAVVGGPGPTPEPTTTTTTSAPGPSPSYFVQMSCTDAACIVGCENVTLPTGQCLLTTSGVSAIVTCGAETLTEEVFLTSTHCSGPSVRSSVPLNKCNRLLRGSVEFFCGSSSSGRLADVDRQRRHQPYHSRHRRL
#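 Cysteine protease activity tested under reducing, mildly acidic conditions (100 mM sodium acetate pH 5.5, 5 mM DTT) plus 0.01% Triton X-100. Cruzain 1.5 nM; substrate Z-FR-AMC 2 uM; 15 min compound preincubation at room temperature.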
# Cruzain inh noDet = inhibitors of Trypanosoma cruzi cruzain without detergent; P25779; AID 1476; Potency, µM, without a hit: max response, negative = inhibition, usual class: inhibitors; hit rate 2.3% among 200,000; purified cruzain, Z-FR-AMC fluorescence, no detergent;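 also: plate controls were enzyme without inhibitor for no effect and buffer without enzyme for full effect; nearly all actives have a fitted effect of over 40% in size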
#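 Purified cruzain at 1.5 nM, pre-incubated 15 min with compound at room temperature in 100 mM sodium acetate pH 5.5, 5 mM DTT, 0.00005% Triton X-100. Reaction started with 2 uM Z-FR-AMC; AMC fluorescence increase over 60 s gives rate.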
# * marks the source's active call; other numbers are inactive results; ? = inconclusive. An excerpt weighted towards active compounds, which were near 2.4% of everything screened. Calls follow the shape of the dose curve; as a rule, active = well fitted curve in the direction sought with a large enough effect; inconclusive = small, poorly fitted or top-dose-only effect, or another doubt; inactive = no such curve, though single readings can be large; an effect the other way counts as inactive or inconclusive. Potency is read from the fitted curve at half-maximal effect.
SMILES,Cruzain inh Det,Cruzain inh noDet
O=S(=O)(c1ccc(-c2csc(Nc3ccc(F)cc3)n2)cc1)N1CCCC1,-3.3%,?
COc1ccc(-c2[nH]n(-c3ccc([N+](=O)[O-])cc3)c(=O)c2C=NCc2ccc(F)cc2)cc1,-5.6%,25.1µM*
Cc1nn(-c2ccccc2)c(N2CCCC2)c1/C=N/NC(=O)c1cc2ccccc2cc1O,-6.8%,15.8µM*
O=C(c1cnccn1)N1CCC2(CC1)CN(Cc1cc(C(F)(F)F)cc(C(F)(F)F)c1)C2,5.2%,-9.5%
CN1CCc2nc3sc(C(=O)C45CC6CC(CC(C6)C4)C5)c(N)c3cc2C1,?,12.6µM*
COCCCNC(=O)c1ccc2c(c1)nc1n2CCCCC1,0.8%,-13.6%
CCC(CC)c1nnc(NC(=O)c2cccc(S(=O)(=O)N3CCc4ccccc43)c2)s1,-2.0%,?
CCCN(C(=O)c1cc2c(s1)-c1ccccc1OC2)c1ccc(C(C)C)cc1,-5.4%,?
CCOC(=O)c1sc(NC(=O)c2ccncc2)c(C#N)c1C,-11.8%,-8.8%
Cc1nn(-c2ccccc2)c(N2CCCC2)c1/C=C1\N=C(c2ccc(OC(C)C)cc2)OC1=O,1.41µM*,5.01µM*
COc1ccc(NC(=O)c2ccc(-c3nc(COc4ccccc4)c(C)o3)cc2)cc1,-1.6%,2.1%
COc1cc2[nH]c(=O)n(CCCC(=O)N3CC=C(c4ccccc4)CC3)c(=O)c2cc1OC,-6.9%,?
COc1ccccc1-c1noc(CSc2nc3ccc(C)cc3[nH]2)n1,-11.0%,9.1%
CC(=O)N1CCCc2cc(S(=O)(=O)N3CCCC(C(=O)NC(C)C)C3)ccc21 (configuration not stated),0.8%,-3.6%
Cc1nc(SCC(=O)c2cc3ccccc3oc2=O)c(C#N)c(C)c1C(=O)Nc1ccccc1,-6.0%,12.6µM*
O=C(N/N=C\c1ccc(CN(Cc2ccc(Cl)cc2)S(=O)(=O)c2ccccc2)o1)C(=O)Nc1ccc(F)cc1,1.6%,7.94µM*
Cc1ccc(S(=O)(=O)N/N=C/c2ccc(OCC(=O)Nc3ccccc3Cl)cc2)cc1,-0.2%,25.1µM*
Cc1ccc(OCC(=O)Nc2ccc(O)c(-c3nc4ccccc4o3)c2)cc1,-2.4%,3.98µM*
O=C(Nc1nnc(CCc2ccccc2)s1)c1cccs1,3.0%,?
CC1CCCN(c2ncnc3c2nnn3C)C1 (configuration not stated),-1.8%,-4.4%
COc1ccc(NC(=O)c2c(NCc3sccc3C)sc3c2CCCC3)c(OC)c1,-4.7%,-6.0%
O=C(CSc1oc(-c2ccc(F)cc2)nc1S(=O)(=O)c1ccccc1)c1ccc(Cl)cc1,-4.5%,31.6µM*
CCCCCC1=C2CNC(Cc3ccccc3)(C(=O)OC)C=C2C(C)C1=O (configuration not stated),-7.1%,10.3%
COCCNC(=O)C(=O)Nc1ccc2nc3n(c(=O)c2c1)CCCCC3,-3.3%,3.2%
O=C(COc1cccc(Cl)c1)N/N=C\c1cc2ccccc2nc1Cl,9.4%,-18.5%
SMILES,Cruzain inh Det,Cruzain inh noDet
O=C1CCC/C(=N/NC(=O)c2ccc(CN3c4cccc5cccc(c45)S3(=O)=O)cc2)C1,-4.8%,-1.9%
Cc1ccc(-n2c(=O)[nH]c3sc4c(c3c2=O)CCNC4)cc1C,0.8%,-7.2%
CCOC(=O)N1CCc2c(sc(NCc3ccc(N(CC)CC)cc3)c2C(=O)Nc2cc(OC)ccc2OC)C1,-5.5%,-2.3%
CCNc1ncc2nc(-c3ccc(OC)cc3)c(=O)n(CCC#N)c2n1,0.9%,25.1%
COc1ccc(-c2cn3cccnc3n2)cc1NC(=O)COc1ccccc1,-5.3%,?
O=C(CC1S/C(=N/N=C/c2cccs2)NC1=O)Nc1ccc(Cl)cc1 (configuration not stated),-1.9%,-26.7%
CCCn1c(SCc2nc(-c3ccc(OC)cc3OC)no2)nnc1-c1ccc(Cl)cc1,-9.6%,?
COc1ccc(-c2cn3c(n2)sc2cc(C(=O)Nc4ccc(C)c(Cl)c4)ccc23)cc1,-3.4%,-5.1%
CC(C)(C)C(=O)CSc1nc2ccsc2c(=O)n1Cc1ccccc1F,-1.9%,8.9%
Cc1cc(C)c2nc(SCC(=O)Nc3ccc(S(=O)(=O)N4CCCC4)cc3)c(C)cc2c1,-8.4%,12.6µM*
Nc1nc(SCC(=O)NCc2ccc(F)cc2)[nH]c(=O)c1NC(=O)c1ccc(Cl)cc1,1.7%,25.1µM*
CC(C)Sc1nc(SCC(=O)NCc2ccco2)c2c3c(sc2n1)COC(C)(C)C3,25.1µM*,25.1µM*
O=C(CSc1oc(-c2ccccc2)nc1S(=O)(=O)c1ccccc1)c1ccccc1,-3.8%,?
COn1c2c(c3c4no[n+]([O-])c4ccc31)CCCC2,1.2%,20µM*
CCOc1ccc(NC(=O)Cn2nc(CC)n3c(cc4sccc43)c2=O)cc1,-2.3%,10.9%
Cc1cc(C)c2sc(NNC(=O)c3ccc(S(=O)(=O)N4CCc5ccccc5C4)cc3)nc2c1,4.1%,6.31µM*
CC(C)CC(NC(=O)C(CC(C)C)NC(=O)OC(C)(C)C)C(N)=O (configuration not stated),?,15.8µM*
CC(O)CNC(=O)C(=O)Nc1c2c(nn1-c1ccc(Cl)cc1)CSC2 (configuration not stated),-2.5%,?
COc1ccc(N2C(=O)CCSC23C(=O)N(Cc2ccc(F)cc2)c2ccccc23)cc1 (configuration not stated),-3.8%,6.5%
Cc1ccc(C)c(NC(=O)CSc2nc(=O)n(CCN(C)C)c3c2CCC3)c1,3.9%,15.6%
CC(=O)N1CCc2c(sc3c2c(=O)n(-c2ccccc2)c(=O)n3CC(=O)c2ccc(F)cc2)C1,-0.3%,-2.1%
O=C(CSc1nnc2c3ccccc3c3ccccc3c2n1)Nc1ccccc1F,-16.7%,7.94µM*
O=C(CCc1ccccc1)NC(NC(=S)Nc1ccc(Br)cc1)C(Cl)(Cl)Cl (configuration not stated),3.7%,10µM*
CCN(CC)CCCNC(=S)N1CCn2c(nc3ccccc32)C1,12.6µM*,-3.8%
O=S(=O)(Nc1cccc(Cl)c1)c1ccc2[nH]c3c(c2c1)CCCCCC3,4.3%,-27.1%
SMILES,Cruzain inh Det,Cruzain inh noDet
C=CCNC(=O)c1ccc2nc(-c3ccccc3)c(-c3ccccc3)nc2c1,-0.7%,8.3%
Cc1ccc(NC(=O)C(Cc2ccccc2)NS(=O)(=O)c2cccs2)cc1Cl (configuration not stated),-0.9%,12.6µM*
Cc1ccc(-n2nnnc2C(Cl)c2nnnn2-c2ccc(C)cc2)cc1,-1.0%,5.0%
COc1cc2c(cc1NS(=O)(=O)c1cccc(C#N)c1)n(C)c(=O)n2C,-1.6%,9.4%
COc1ccccc1-c1nc(C#N)c(N2CCC(Cc3ccccc3)CC2)o1,35.5µM*,?
O=C(Cn1c(=O)n(Cc2nc(-c3ccccc3)no2)c(=O)c2cc3c(cc21)OCO3)Nc1ccccc1,-4.3%,?
O=C(CSc1c2c(nc3cc(Cl)ccc13)CCCC2)N1CCN(c2ccccc2F)CC1,-6.0%,-29.7%
CCCCN(CCCC)C1=C(C(=O)c2ccccc2)N(C)S(=O)(=O)c2ccccc21,-9.9%,2.9%
Cc1nn(C(=O)c2ccccc2F)c(C)c1S(=O)(=O)N1CCCCCC1,-1.1%,-6.3%
Cc1ccc(-n2c(C)cc(/C=N/NC(=O)CC3(C)OCCO3)c2C)cc1,-7.5%,-1.8%

# High-throughput results: PubChem, National Center for Advancing Translational Sciences (NCATS)
